Our source for the binding signal values is publication PMC5700166.

Common to all, as to experiment: protein-binding microarray (PBM); PBM: ~300 nM protein, 6 mM HEPES pH 7.8, 80 mM KCl, 0.5 mM EDTA, 0.5 mM EGTA, 6% glycerol, 35 ng/ul poly-dIdC, 1% milk, 1 h, room temperature; Ap Aiptasia and Nv Nematostella (sea anemones) / Co Capsaspora / Aq Amphimedon (sponge) / Dm Drosophila / Hu human; RHD is the Rel homology domain; high values mean tight binding
What all share (conditions): dsDNA, one strand shown

One experiment addresses T1, GST-Ap-NF-kB RHD (Exaiptasia pallida (Aiptasia), UniProt A0A913YAJ5 2-422).
T1 sequence: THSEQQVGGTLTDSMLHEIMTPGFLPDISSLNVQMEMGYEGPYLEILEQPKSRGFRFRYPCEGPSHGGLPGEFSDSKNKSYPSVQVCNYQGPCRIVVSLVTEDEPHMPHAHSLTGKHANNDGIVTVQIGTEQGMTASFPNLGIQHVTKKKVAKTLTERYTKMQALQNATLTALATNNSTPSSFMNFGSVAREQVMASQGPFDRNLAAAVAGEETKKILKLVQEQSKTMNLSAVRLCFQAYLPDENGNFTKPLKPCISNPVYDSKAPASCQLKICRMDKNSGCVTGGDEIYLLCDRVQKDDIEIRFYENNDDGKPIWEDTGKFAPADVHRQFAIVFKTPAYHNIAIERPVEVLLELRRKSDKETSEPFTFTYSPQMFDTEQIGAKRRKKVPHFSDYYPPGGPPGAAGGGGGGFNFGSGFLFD

Experiment [1] deals with T2, GST-Nv-NF-kB (Cys allele) (Nematostella vectensis, UniProt E5G601 2-411).
T2 sequence: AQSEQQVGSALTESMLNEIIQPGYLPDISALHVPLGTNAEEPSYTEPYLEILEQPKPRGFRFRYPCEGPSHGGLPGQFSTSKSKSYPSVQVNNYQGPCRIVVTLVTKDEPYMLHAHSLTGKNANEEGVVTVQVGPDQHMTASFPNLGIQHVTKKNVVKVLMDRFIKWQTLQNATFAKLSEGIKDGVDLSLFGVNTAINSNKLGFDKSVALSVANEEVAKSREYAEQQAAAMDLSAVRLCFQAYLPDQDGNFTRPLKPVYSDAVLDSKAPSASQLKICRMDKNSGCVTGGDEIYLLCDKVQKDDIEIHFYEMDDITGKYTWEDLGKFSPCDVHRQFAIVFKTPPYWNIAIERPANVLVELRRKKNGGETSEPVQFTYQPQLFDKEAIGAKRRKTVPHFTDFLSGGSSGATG

The next experiment addresses T3, GST-Co-NF-kB (Capsaspora owczarzaki, UniProt F1ARL5 200-546).
T3 sequence: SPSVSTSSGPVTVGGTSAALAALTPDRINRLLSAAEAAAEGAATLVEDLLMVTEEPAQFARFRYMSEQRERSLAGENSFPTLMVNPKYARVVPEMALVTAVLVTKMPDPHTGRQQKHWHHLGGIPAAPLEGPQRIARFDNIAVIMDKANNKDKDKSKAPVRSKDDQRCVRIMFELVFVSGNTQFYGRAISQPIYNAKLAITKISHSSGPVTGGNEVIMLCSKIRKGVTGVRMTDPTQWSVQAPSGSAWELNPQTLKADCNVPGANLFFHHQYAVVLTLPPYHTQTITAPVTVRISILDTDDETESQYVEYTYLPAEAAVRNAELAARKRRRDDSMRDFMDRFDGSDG

The target of a further experiment is T4, GST-Dm-Relish (Drosophila melanogaster, UniProt Q94527 99-473).
T4 sequence: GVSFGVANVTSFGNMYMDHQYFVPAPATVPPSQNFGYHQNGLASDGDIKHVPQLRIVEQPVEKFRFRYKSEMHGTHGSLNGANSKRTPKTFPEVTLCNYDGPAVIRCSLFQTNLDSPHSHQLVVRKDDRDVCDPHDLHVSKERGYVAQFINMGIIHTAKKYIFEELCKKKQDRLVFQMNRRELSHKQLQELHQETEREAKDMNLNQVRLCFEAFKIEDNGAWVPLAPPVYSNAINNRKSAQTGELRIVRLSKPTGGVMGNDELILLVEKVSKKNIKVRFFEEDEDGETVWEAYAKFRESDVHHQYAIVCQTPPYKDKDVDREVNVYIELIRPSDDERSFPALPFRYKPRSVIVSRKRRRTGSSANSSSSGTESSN

The target in another experiment is T5, GST-Aq-NF-kB (Amphimedon queenslandica, UniProt A9Y5G7 2-389).
T5 sequence: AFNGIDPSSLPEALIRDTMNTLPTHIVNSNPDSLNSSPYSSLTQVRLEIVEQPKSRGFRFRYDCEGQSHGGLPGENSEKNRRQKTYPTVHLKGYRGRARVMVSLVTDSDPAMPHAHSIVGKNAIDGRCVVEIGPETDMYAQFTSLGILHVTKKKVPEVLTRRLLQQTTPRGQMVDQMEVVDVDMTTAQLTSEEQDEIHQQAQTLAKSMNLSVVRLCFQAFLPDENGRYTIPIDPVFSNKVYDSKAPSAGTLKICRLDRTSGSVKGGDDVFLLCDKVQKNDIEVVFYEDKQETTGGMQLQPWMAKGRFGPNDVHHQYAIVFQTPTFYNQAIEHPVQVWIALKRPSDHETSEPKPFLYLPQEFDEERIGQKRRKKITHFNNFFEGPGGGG

Take “CCGATTAACATCAAATAGCCCCCTGATGTTAATCGGGTCTTGATTCGCTTGACGCTGCTG”: the binding signal in the experiment with GST-Ap-NF-kB RHD worked out at 5.01 z-score; in experiment [1] it was 4.8 z-score; with GST-Co-NF-kB, 2.9 z-score; in the experiment with GST-Dm-Relish, 4.26 z-score; with GST-Aq-NF-kB, 5.62 z-score.

For “CCGATTAACATCAAGGTACCCCCTGATGTTAATCGGGTCTTGATTCGCTTGACGCTGCTG”, the binding signal amounted to 5.83 z-score with GST-Ap-NF-kB RHD; 2.82 z-score in experiment [1]; 4.58 z-score in the experiment with GST-Co-NF-kB; 2.84 z-score with GST-Dm-Relish; 3.11 z-score in the experiment with GST-Aq-NF-kB.

In the case of “CCGATTAACATCAACGTATTCCCTGATGTTAATCGGGTCTTGATTCGCTTGACGCTGCTG”, the binding signal was 3.17 z-score in the experiment with GST-Ap-NF-kB RHD; 2.78 z-score in experiment [1]; 2.86 z-score in the experiment with GST-Co-NF-kB; 1.41 z-score in the experiment with GST-Dm-Relish; 1.85 z-score in the experiment with GST-Aq-NF-kB.

For the sequence “CCGATTAACATCAAAAACACCCCTGATGTTAATCGGGTCTTGATTCGCTTGACGCTGCTG”, the binding signal with GST-Ap-NF-kB RHD was 4.85 z-score; in experiment [1], 3.9 z-score; with GST-Co-NF-kB it was 3.98 z-score; with GST-Dm-Relish, 5.77 z-score; in the experiment with GST-Aq-NF-kB, 4.95 z-score.

For “CCGATTAACATCAAGCAATTCCCTGATGTTAATCGGGTCTTGATTCGCTTGACGCTGCTG”, the binding signal with GST-Ap-NF-kB RHD is 3.2 z-score; in experiment [1], 4.28 z-score; with GST-Co-NF-kB, 2.25 z-score; in the experiment with GST-Dm-Relish, 1.23 z-score; in the experiment with GST-Aq-NF-kB, 3.57 z-score.

Regarding “CCGATTAACATCAGGGAACTACCTGATGTTAATCGGGTCTTGATTCGCTTGACGCTGCTG”, the binding signal was found to be 4.91 z-score with GST-Ap-NF-kB RHD; 4.67 z-score in experiment [1]; 1.23 z-score with GST-Co-NF-kB; 8.33 z-score with GST-Dm-Relish; 6.44 z-score with GST-Aq-NF-kB.

Regarding “CCGATTAACATCAGGAACCCCCATGATGTTAATCGGGTCTTGATTCGCTTGACGCTGCTG”, the binding signal with GST-Ap-NF-kB RHD is 7.5 z-score; in experiment [1], 5 z-score; with GST-Co-NF-kB, 2.67 z-score; with GST-Dm-Relish it was 9.25 z-score; with GST-Aq-NF-kB, 5.35 z-score.

As for “CCGATTAACATCACGGGAACCCCTGATGTTAATCGGGTCTTGATTCGCTTGACGCTGCTG”, the binding signal in the experiment with GST-Ap-NF-kB RHD is 5.04 z-score; in experiment [1], 2.85 z-score; with GST-Co-NF-kB it was 1.9 z-score; in the experiment with GST-Dm-Relish, 9.89 z-score; with GST-Aq-NF-kB, 5.86 z-score.

In the case of “CCGATTAACATCAGGAGTACCCCTGATGTTAATCGGGTCTTGATTCGCTTGACGCTGCTG”, the binding signal with GST-Ap-NF-kB RHD is 3.01 z-score; in experiment [1], 2.42 z-score; with GST-Co-NF-kB it was 2.96 z-score; with GST-Dm-Relish, 3.64 z-score; with GST-Aq-NF-kB, 4.07 z-score.

As for “CCGATTAACATCAGATTCTCCCCTGATGTTAATCGGGTCTTGATTCGCTTGACGCTGCTG”, the binding signal in the experiment with GST-Ap-NF-kB RHD stood at 5.2 z-score; in experiment [1], 5.25 z-score; in the experiment with GST-Co-NF-kB, 6.76 z-score; in the experiment with GST-Dm-Relish it was 1.92 z-score; in the experiment with GST-Aq-NF-kB, 4.43 z-score.

As for “CCGATTAACATCAGGGTATTCCATGATGTTAATCGGGTCTTGATTCGCTTGACGCTGCTG”, the binding signal in the experiment with GST-Ap-NF-kB RHD was 3.89 z-score; in experiment [1], 4.62 z-score; with GST-Co-NF-kB, 1.19 z-score; with GST-Dm-Relish it was 5.81 z-score; in the experiment with GST-Aq-NF-kB, 4.83 z-score.

For “CCGATTAACATCAGGCCTCCCCCTGATGTTAATCGGGTCTTGATTCGCTTGACGCTGCTG”, the binding signal with GST-Ap-NF-kB RHD came to 4.86 z-score; in experiment [1], 4.22 z-score; with GST-Co-NF-kB, 4.14 z-score; with GST-Dm-Relish, 6 z-score; with GST-Aq-NF-kB it was 6.6 z-score.

As to “CCGATTAACATCACCAATTTCCCTGATGTTAATCGGGTCTTGATTCGCTTGACGCTGCTG”, the binding signal turned out to be 3.3 z-score with GST-Ap-NF-kB RHD; 4.17 z-score in experiment [1]; 3.83 z-score in the experiment with GST-Co-NF-kB; 1.84 z-score in the experiment with GST-Dm-Relish; 3.17 z-score with GST-Aq-NF-kB.

Take “CCGATTAACATCAAATGGGAATTTGATGTTAATCGGGTCTTGATTCGCTTGACGCTGCTG”: the binding signal is 1.19 z-score with GST-Ap-NF-kB RHD; 4.5 z-score in experiment [1]; 1.12 z-score in the experiment with GST-Co-NF-kB; 4.52 z-score with GST-Dm-Relish; 2.35 z-score with GST-Aq-NF-kB.

Turning to “CCGATTAACATCAGGCCCCCCCCTGATGTTAATCGGGTCTTGATTCGCTTGACGCTGCTG”, the binding signal amounted to 5.7 z-score in the experiment with GST-Ap-NF-kB RHD; 4.06 z-score in experiment [1]; 3.96 z-score with GST-Co-NF-kB; 6.13 z-score in the experiment with GST-Dm-Relish; 5.74 z-score with GST-Aq-NF-kB.

For “CCGATTAACATCAAGGATTTCCCTGATGTTAATCGGGTCTTGATTCGCTTGACGCTGCTG”, the binding signal was determined as 4.49 z-score in the experiment with GST-Ap-NF-kB RHD; 6.09 z-score in experiment [1]; 3.24 z-score in the experiment with GST-Co-NF-kB; 6.12 z-score with GST-Dm-Relish; 6.2 z-score with GST-Aq-NF-kB.

For “CCGATTAACATCAGACCTCCCCCTGATGTTAATCGGGTCTTGATTCGCTTGACGCTGCTG”, the binding signal stood at 6.03 z-score with GST-Ap-NF-kB RHD; 3.94 z-score in experiment [1]; 5.48 z-score with GST-Co-NF-kB; 2.4 z-score with GST-Dm-Relish; 4.44 z-score with GST-Aq-NF-kB.

On to “CCGATTAACATCAAGTTTACCCCTGATGTTAATCGGGTCTTGATTCGCTTGACGCTGCTG”, for which the binding signal in the experiment with GST-Ap-NF-kB RHD was 3.21 z-score; in experiment [1] it was 2.2 z-score; with GST-Co-NF-kB, 6.61 z-score; with GST-Dm-Relish, 2.4 z-score; in the experiment with GST-Aq-NF-kB, 2.91 z-score.

Consider “CCGATTAACATCAGGGGACACCCTGATGTTAATCGGGTCTTGATTCGCTTGACGCTGCTG”, for which the binding signal in the experiment with GST-Ap-NF-kB RHD was 5.89 z-score; in experiment [1] it was 4.47 z-score; with GST-Co-NF-kB, 3.91 z-score; with GST-Dm-Relish, 7.15 z-score; with GST-Aq-NF-kB, 6.52 z-score.
